PubChem BioAssay AID2284062 (EPA ToxCast)
The source made the active and inactive calls. How the source made its calls: active means hit-call score of the fitted dose curve at least 0.9, where 1 is the maximum; inactive means score below 0.9.

Each compound was assayed against human CK1delta CK1 Kinase, CSNK1D (gene 1453) (UniProt P48730) (assay: ERF_TW_ENZ_hCSNK1D: Eurofins (ERF) Enzymatic Radiometric [10 uM ATP] Assay for human CK1delta CK1 Kinase).
Procedure: ERF_TW_ENZ_hCSNK1D is a biochemical, single-readout assay that uses extracted gene-proteins in a cell-free assay. Measurements were taken 0.5 hour after chemical dosing in a 96-well plate. See CK1delta Human CK1 Kinase Enzymatic Radiometric Assay [10 uM ATP], Panlabs.ERF_TW_ENZ_hCSNK1D is an assay component calculated from the ERF_TW_ENZ_hCSNK1D assay. It is designed to measure enzyme activity using a type of enzyme reporter as detected by scintillation counting with radiometry technology.Data from the assay component ERF_TW_ENZ_hCSNK1D was analyzed at the assay endpoint, ERF_TW_ENZ_hCSNK1D, in the positive analysis fitting direction relative to DMSO as the negative control and baseline of activity. Using a type of enzyme reporter, loss-of-signal activity can be used to understand changes in enzymatic activity as they relate to gene CSNK1D. To generalize the intended target to other relatable targets, this assay endpoint is annotated to the kinase intended target family, where the subfamily is serine/threonine kinase.
CK1d (h) is incubated with 8 mM MOPS pH 7.0, 0.2 mM EDTA, 200 uM KRRRALS(p)VASLPGL, 10 mM MgAcetate and [gamma-33P]-ATP (specific activity and concentration as required). The reaction is initiated by the addition of the Mg/ATP mix. After incubation for 40 minutes at room temperature, the reaction is stopped by the addition of phosphoric acid to a concentration of 0.5%. […]

Sequence of human CK1delta CK1 Kinase, CSNK1D (gene 1453) (P48730 whole entry, looked up): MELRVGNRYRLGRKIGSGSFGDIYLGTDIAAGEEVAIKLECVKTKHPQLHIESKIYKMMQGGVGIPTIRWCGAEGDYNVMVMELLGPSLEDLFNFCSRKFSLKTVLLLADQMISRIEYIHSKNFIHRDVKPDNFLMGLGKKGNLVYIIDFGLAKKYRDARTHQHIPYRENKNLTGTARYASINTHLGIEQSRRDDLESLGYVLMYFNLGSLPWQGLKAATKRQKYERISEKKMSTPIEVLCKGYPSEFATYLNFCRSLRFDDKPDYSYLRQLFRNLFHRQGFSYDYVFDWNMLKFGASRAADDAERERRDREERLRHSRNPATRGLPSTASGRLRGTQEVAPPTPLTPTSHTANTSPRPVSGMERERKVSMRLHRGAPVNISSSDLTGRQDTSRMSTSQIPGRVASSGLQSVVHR

| Structure (SMILES) | AC50 |
| --- | --- |
| O=C(/C=C/c1ccc(O)cc1)CC(=O)/C=C/c1ccc(O)cc1 | 1660 nM (active) |
